The full ranking holds about 1,900 compounds; the median of “excess over highest single agent (ExcessHSA) synergy score, 6x6 matrix” is about -83, and the lowest 2% start at about -370. The entries come from a sample that favours the lowest values as a whole.
test system: NCI-H446; assay: excess over highest single agent (ExcessHSA) synergy score, 6x6 matrix; higher = less synergy (more negative = stronger synergy); conditions: 72 h; CellTiter-Glo viability

Row | Structure (SMILES) | excess over highest single agent
1 | Oc1ccc2ccccc2c1SSc1c(O)ccc2ccccc12 + Cc1sc2c(c1C)C(c1ccc(Cl)cc1)=N[C@@H](CC(=O)OC(C)(C)C)c1nnc(C)n1-2 [NCGC00250412-19] | 56.9
2 | CC(C)C[C@H](NC(=O)[C@H](CCc1ccccc1)NC(=O)CN1CCOCC1)C(=O)N[C@@H](Cc1ccccc1)C(=O)N[C@@H](CC(C)C)C(=O)[C@@]1(C)CO1 + Cc1sc2c(c1C)C(c1ccc(Cl)cc1)=N[C@@H](CC(=O)OC(C)(C)C)c1nnc(C)n1-2 [NCGC00250412-19] | -521
3 | CS(=O)(=O)N1CCc2c(-c3cnc(N)nc3)nc(N3CCOCC3)nc21 + Cc1sc2c(c1C)C(c1ccc(Cl)cc1)=N[C@@H](CC(=O)OC(C)(C)C)c1nnc(C)n1-2 [NCGC00250412-19] | -391
4 | O=C1NC(=O)C(c2cnc3ccccn23)=C1c1cn2c3c(cccc13)CN(C(=O)N1CCOCC1)CC2 + Cc1sc2c(c1C)C(c1ccc(Cl)cc1)=N[C@@H](CC(=O)OC(C)(C)C)c1nnc(C)n1-2 [NCGC00250412-19] | -24.9
5 | COc1ccc(Nc2cc(-c3cnc(N)nc3)nc(N3CCOCC3)n2)cn1 + Cc1sc2c(c1C)C(c1ccc(Cl)cc1)=N[C@@H](CC(=O)OC(C)(C)C)c1nnc(C)n1-2 [NCGC00250412-19] | 3.49
6 | NC1(Cc2ccc(Cl)cc2)CCN(c2ncnc3[nH]ccc23)CC1 + Cc1sc2c(c1C)C(c1ccc(Cl)cc1)=N[C@@H](CC(=O)OC(C)(C)C)c1nnc(C)n1-2 [NCGC00250412-19] | -66
7 | COc1cccc2c1CCCC2CCCN1CCN(C2CCCCC2)CC1 (stereo not drawn) + Cc1sc2c(c1C)C(c1ccc(Cl)cc1)=N[C@@H](CC(=O)OC(C)(C)C)c1nnc(C)n1-2 [NCGC00250412-19] | -180
8 | Cc1nnc(C(C)C)n1[C@H]1C[C@H]2CC[C@@H](C1)N2CC[C@H](NC(=O)C1CCC(F)(F)CC1)c1ccccc1 + Cc1sc2c(c1C)C(c1ccc(Cl)cc1)=N[C@@H](CC(=O)OC(C)(C)C)c1nnc(C)n1-2 [NCGC00250412-19] | -88.4
9 | CCOc1cc(/C=C2/C(=O)N(c3ccccc3)N=C2C)cc(Cl)c1OCC(=O)OC + Cc1sc2c(c1C)C(c1ccc(Cl)cc1)=N[C@@H](CC(=O)OC(C)(C)C)c1nnc(C)n1-2 [NCGC00250412-19] | 76.6
10 | CC(C)C[C@H](NC(=O)[C@@H](O)[C@H](N)Cc1ccccc1)C(=O)O + Cc1sc2c(c1C)C(c1ccc(Cl)cc1)=N[C@@H](CC(=O)OC(C)(C)C)c1nnc(C)n1-2 [NCGC00250412-19] | -74.5
11 | CC1(C)CC(=O)c2c(C(F)(F)F)nn(-c3ccc(C(N)=O)c(N[C@H]4CC[C@H](O)CC4)c3)c2C1 + Cc1sc2c(c1C)C(c1ccc(Cl)cc1)=N[C@@H](CC(=O)OC(C)(C)C)c1nnc(C)n1-2 [NCGC00250412-19] | -379
12 | CC1(C)CC(=O)c2c(C(F)(F)F)nn(-c3ccc(C(N)=O)c(N[C@H]4CC[C@H](OC(=O)CN)CC4)c3)c2C1 + Cc1sc2c(c1C)C(c1ccc(Cl)cc1)=N[C@@H](CC(=O)OC(C)(C)C)c1nnc(C)n1-2 [NCGC00250412-19] | -482
13 | CC(C)=CC[C@@H](O)C1=CC(=O)c2c(O)ccc(O)c2C1=O + Cc1sc2c(c1C)C(c1ccc(Cl)cc1)=N[C@@H](CC(=O)OC(C)(C)C)c1nnc(C)n1-2 [NCGC00250412-19] | -344
14 | COC[C@H](NC(=O)c1cnc(C)s1)C(=O)N[C@@H](COC)C(=O)N[C@@H](Cc1ccccc1)C(=O)[C@@]1(C)CO1 + Cc1sc2c(c1C)C(c1ccc(Cl)cc1)=N[C@@H](CC(=O)OC(C)(C)C)c1nnc(C)n1-2 [NCGC00250412-19] | -227
15 | COc1ccccc1[C@H](c1cccc2ccccc12)[C@@](C)(C#N)C(=O)N1CCC(c2cccc(C(F)(F)F)c2)CC1 + Cc1sc2c(c1C)C(c1ccc(Cl)cc1)=N[C@@H](CC(=O)OC(C)(C)C)c1nnc(C)n1-2 [NCGC00250412-19] | -352
16 | Clc1ccc(-c2nc3sccn3c2C=NOCc2ccc(Cl)c(Cl)c2)cc1 + Cc1sc2c(c1C)C(c1ccc(Cl)cc1)=N[C@@H](CC(=O)OC(C)(C)C)c1nnc(C)n1-2 [NCGC00250412-19] | -98.8
17 | Cc1nc(N)ncc1-c1nc(N2CCOCC2)c2sc(C(C)(C)O)cc2n1 + Cc1sc2c(c1C)C(c1ccc(Cl)cc1)=N[C@@H](CC(=O)OC(C)(C)C)c1nnc(C)n1-2 [NCGC00250412-19] | -337
18 | O=C(CC12CC3CC(CC(C3)C1)C2)Nc1cccc2nc(NCCNCCO)ccc12 + Cc1sc2c(c1C)C(c1ccc(Cl)cc1)=N[C@@H](CC(=O)OC(C)(C)C)c1nnc(C)n1-2 [NCGC00250412-19] | -112
19 | COc1cc(CCc2cc(NC(=O)c3ccc(N4CC(C)NC(C)C4)cc3)n[nH]2)cc(OC)c1 (stereo not drawn) + Cc1sc2c(c1C)C(c1ccc(Cl)cc1)=N[C@@H](CC(=O)OC(C)(C)C)c1nnc(C)n1-2 [NCGC00250412-19] | -88.8
20 | NS(=O)(=O)OC[C@@H]1C[C@@H](n2ccc3c(N[C@H]4CCc5ccccc54)ncnc32)C[C@@H]1O + Cc1sc2c(c1C)C(c1ccc(Cl)cc1)=N[C@@H](CC(=O)OC(C)(C)C)c1nnc(C)n1-2 [NCGC00250412-19] | -544
21 | N=C1S/C(=C\c2ccc(-c3ccc4c(c3)C(=O)NC4=O)o2)C(=O)N1c1ccc(Br)cc1 + Cc1sc2c(c1C)C(c1ccc(Cl)cc1)=N[C@@H](CC(=O)OC(C)(C)C)c1nnc(C)n1-2 [NCGC00250412-19] | 122
22 | FC(F)(F)c1ccc(Nc2nc3ccc(Oc4ccnc(-c5ncc(C(F)(F)F)[nH]5)c4)cc3[nH]2)cc1 + Cc1sc2c(c1C)C(c1ccc(Cl)cc1)=N[C@@H](CC(=O)OC(C)(C)C)c1nnc(C)n1-2 [NCGC00250412-19] | -7.92
23 | CN(C)CCN(C)C(=O)c1ccc(NC(=O)Nc2ccc(-c3nc(N4CCOCC4)c4ccn(CC(F)(F)F)c4n3)cc2)cc1 + Cc1sc2c(c1C)C(c1ccc(Cl)cc1)=N[C@@H](CC(=O)OC(C)(C)C)c1nnc(C)n1-2 [NCGC00250412-19] | -272
